T cruzi growth-1 = blocks T. cruzi growth in NIH3T3 culture; AID 624255; T. cruzi beta-gal in NIH3T3, GalScreen luminescence, 90 h; inhibition, % at 8.34 µM; hit rate 5.9% among 77,000;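 active means mean inhibition above about 93%, with at least 55% of replicates each passing it, limit read from the data, passing the limit was not always enough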
C diff HTS = inhibitors of Clostridium difficile growth; Clostridium difficile clinical isolate growth, OD600, 24 h; active compounds read low; growth activity, negative = inhibition, % at 16 µg/mL (by protocol); hit rate 0.25% among 86,000;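 active means mean growth activity at or below -80% and every replicate also at or below -80%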
Pf Dd2 inh = blocks growth of Plasmodium falciparum Dd2 parasites; hit rate 2.3% among 94,000; AID 1159554; P. falciparum Dd2 growth, SYBR Green, 72 h; active compounds read low; activity change, % at 10 µM; in the data active means activity change below about -80%
T cruzi growth-2 = Trypanosoma cruzi proliferation inhibition. AID 651739. hit rate 72% among 5,600. shares compounds with T cruzi growth-1. T. cruzi beta-gal in NIH3T3, GalScreen luminescence, 90 h. inhibition, % at 8.35 µM;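 active means mean replicate inhibition above about 95% and at least 55% of replicates individually reaching it, limit read from the data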
T cruzi growth-3 = inhibitors of T. cruzi proliferation. AID 651740. hit rate 21% among 5,600. shares compounds with T cruzi growth-1. T. cruzi beta-gal in NIH3T3, GalScreen luminescence, 90 h. inhibition, % at 2.09 µM;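 active means mean inhibition above about 95%, with at least 55% of replicates also reaching it, limit read from the data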
NIH3T3 tox = cytotoxicity in mouse NIH/3T3 fibroblasts; shares compounds with T cruzi growth-1; NIH/3T3 viability, CellTiter-Glo ATP luminescence, 90 h; cytotoxicity (signal decrease), % at 8.35 µM; hit rate 14% among 5,600;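 active means mean signal decrease across replicates above about 35% based on untreated-well scatter, with enough replicates individually passing, limit read from the data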
3T3 cytotox 2 = kills mouse NIH/3T3 fibroblasts | NIH/3T3 viability, CellTiter-Glo ATP luminescence, 90 h | shares compounds with T cruzi growth-1 | inhibition, % at 24.9 µM | hit rate 56% among 5,600;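 active means mean loss of cell viability signal at or above a set limit, and enough replicates individually reaching it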
Each line names hits and unclear results; the compound was inactive in the other large screens (follow-up assays come after a bar, where shown). A selection: hits, their analogues and other compounds. The true share with any hit is near 6.7%.

O=C(Cc1ccccn1)N1CCCCN2[C@H](C1)[C@@H](c1ccc(-c3ccc(F)cc3)cc1)[C@@H]2CO	none
N#Cc1cccc(-c2ccc([C@H]3[C@H](CO)N4CCCCN(C(=O)Cc5ccccc5)C[C@@H]34)cc2)c1	T cruzi growth-1 102 | T cruzi growth-2 inactive | T cruzi growth-3 inactive | NIH3T3 tox inactive | 3T3 cytotox 2 42
COC(=O)[C@@H]1[C@@H](CO)[C@@H]2Cn3c(ccc(C4=CCCCC4)c3=O)[C@H]1N2CC1CCCC1	none
CC(C)CC#Cc1ccc([C@@H]2[C@@H](CO)N3CCCCN(C(=O)Cc4ccccn4)C[C@H]23)cc1	none
COc1ccc(C#Cc2ccc([C@H]3[C@@H](CO)N4CCCCN(C(=O)Cc5cccnc5)C[C@@H]34)cc2)cc1	T cruzi growth-1 125 | T cruzi growth-2 99 | T cruzi growth-3 103 | NIH3T3 tox 36 | 3T3 cytotox 2 86

Source: PubChem BioAssay
